# Results from PubChem BioAssay (NCATS).
# Inconclusive results are not listed. A call without a number means that no potency is given here. Calls of active or inactive are those of the source. The call rests on the fitted dose curve; in most records, active means well fitted inhibition curve with a large enough effect; inconclusive means small, poorly fitted or top-dose-only effect; inactive means flat fitted curve, though single readings scatter.
# Biological target: Glutathione peroxidase 1 (Homo sapiens) (UniProt P07203)
# Sequence (P07203 whole entry, looked up): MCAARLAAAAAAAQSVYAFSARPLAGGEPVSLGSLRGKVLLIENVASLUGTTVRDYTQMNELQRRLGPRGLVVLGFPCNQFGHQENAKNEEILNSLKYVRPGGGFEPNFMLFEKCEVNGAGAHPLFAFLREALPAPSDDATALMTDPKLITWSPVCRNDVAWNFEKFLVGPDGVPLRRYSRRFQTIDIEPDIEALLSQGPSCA
# Experiment: Primary qHTS Assay for Inhibitors of Recombinant Selenoprotein Glutathione Peroxidase 1 (GPX1) (AID 1845191); further: nearly all actives have a fitted effect of over 65% in size
# Details: recombinant GPX1, GR-coupled NADPH fluorescence, 15 min; series mostly up to 48.8 µM
# Outline: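 NADPH consumption tracked by fluorescence at 340/450 nm between t=0 and t=15 min, room temperature. Final mix: 10 nM GPX1, 100 nM glutathione reductase, 1 mM GSH, 0.5 mM NADPH, 0.5 mM cumene hydroperoxide, 0.01% BSA; 30 min compound–enzyme preincubation.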
# Potency means the concentration at half of the fitted maximal effect.
row,SMILES,Potency
1,O=c1[nH]c(=O)n([C@H]2O[C@H](CO)[C@@H](O)[C@@H]2O)cc1/C=C\Br,inactive
2,CCC1=C[C@@H]2CN(C1)Cc1c([nH]c3ccccc13)[C@@](C(=O)OC)(c1cc3c(cc1OC)N(C)[C@H]1[C@@](O)(C(=O)OC)[C@H](OC(C)=O)[C@]4(CC)C=CCN5CC[C@]31[C@@H]54)C2,inactive
3,COc1ccc2c(c1)c(CC(=O)OC/C=C(\C)CC/C=C(\C)CCC=C(C)C)c(C)n2C(=O)c1ccc(Cl)cc1,inactive
4,C[C@H]1NCc2cc(-c3ccc4c(=O)c(C(=O)O)cn(C5CC5)c4c3OC(F)F)ccc21,inactive
5,O=C(Nc1ccc(S(=O)(=O)N2CCOCC2)cc1)c1cc(Cl)ccc1NS(=O)(=O)c1ccc(Cl)s1,inactive
6,CC(=O)[C@@]1(O)CC[C@H]2[C@@H]3C[C@H](C)C4=CC(=O)CC[C@]4(C)[C@H]3CC[C@@]21C,inactive
7,O=C(OCC1(COC(=O)c2cccnc2)CCCC(COC(=O)c2cccnc2)(COC(=O)c2cccnc2)C1O)c1cccnc1,inactive
8,O=C(O)C(=O)Nc1cccc(-c2nn[nH]n2)c1,inactive
9,Nc1c2ccccc2nc2ccccc12,22.7 µM (active)
10,COC(=O)/C=C\C(=O)OC,inactive
11,COC(=O)C1=C(C)NC(C)=C(C(=O)OCCc2ccc(N3CCN(C(c4ccccc4)c4ccccc4)CC3)cc2)C1c1cccc([N+](=O)[O-])c1 (stereo not drawn),inactive
12,Cc1cc2nc3ccc(=[N+](C)C)cc-3sc2cc1N,28.6 µM (active)
13,CN1CCC(Nc2ncc3ncnc(Nc4ccc(F)c(Cl)c4)c3n2)CC1,inactive
